# MITF inh: human MITF inhibition, primary screen; AlphaScreen MITF homodimerization, bead proximity signal; 650,000 tested, 0.91% active; inhibition, % at 2.6 µM; O75030; in the data active = inhibition above about 50%;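 also: 0% = vehicle wells with protein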
# TEAD-YAP inh: TEAD-YAP interaction inhibition; 640,000 tested, 1.4% active; HEK-TIYL cells, TEAD-Gal4/YAP UAS-luciferase luminescence; inhibition, % at 9.12 µM; in the data active = inhibition above about 32%;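 also: 0% = median of test compound wells and 100% = reference inhibitor wells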
# GPR151 ag: activates the human receptor GPR151. Q8TDV0. PathHunter beta-arrestin GPR151 cells, luminescence. activation, % at 11.2 µM. 650,000 tested, 1% active; in the data active = activation above about 4.9%;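 also: 0% = median of compound wells and 100% = cells with positive control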
# Target sequence (Q8TDV0 whole entry, looked up): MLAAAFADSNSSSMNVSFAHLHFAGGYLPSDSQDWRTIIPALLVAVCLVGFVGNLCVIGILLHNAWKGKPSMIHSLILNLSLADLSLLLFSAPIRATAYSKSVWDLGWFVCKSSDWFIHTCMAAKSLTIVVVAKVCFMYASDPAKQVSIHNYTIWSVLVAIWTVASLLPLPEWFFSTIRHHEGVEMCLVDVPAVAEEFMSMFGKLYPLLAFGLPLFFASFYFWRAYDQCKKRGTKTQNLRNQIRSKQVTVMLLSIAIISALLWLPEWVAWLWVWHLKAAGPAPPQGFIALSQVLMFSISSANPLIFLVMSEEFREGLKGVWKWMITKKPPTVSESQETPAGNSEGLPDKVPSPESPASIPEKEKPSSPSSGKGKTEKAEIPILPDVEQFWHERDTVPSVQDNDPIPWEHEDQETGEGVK
# FBW7 act: activators of human E3 ligase FBW7. Q969H0. AlphaScreen FBW7–phospho-cyclin E peptide binding, activator screen. normalized activity (activation), % at 26.1 µM. 650,000 tested, 0.13% active. AID 1259310; in the data active = normalized activity above about 1.9%;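 also: purified mutant Fbw7 with reduced substrate affinity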
# * = called active by the depositor. Rows were chosen to be rich in hits. Some 3.4% of all compounds tested hit in one or more screens of this group.
SMILES,MITF inh,TEAD-YAP inh,GPR151 ag,FBW7 act
CCN1CCN(Cc2ccc(OCc3ccccc3)c(OC)c2)CC1,-1.0,-4.9,-0.3,0.0
N#Cc1c(NC(=O)c2ccc(F)cc2)sc2c1CCC2,-3.5,-70.2,-0.6,-0.2
Cc1ccccc1CNC(=O)CN(c1cc(C(F)(F)F)ccc1Cl)S(C)(=O)=O,2.9,-16.5,0.3,-0.2
c1ccc(CN2CCC(Nc3nc(Nc4ccc(N5CCOCC5)cc4)c4ncn(-c5ccsc5)c4n3)CC2)cc1,-4.5,49.1*,-1.7,0.0
O=C(/C=C(\O)c1ccc([N+](=O)[O-])cc1)C(F)(F)F,2.2,-13.5,-1.6,-0.2
Cc1ccc2nc(-c3ccccc3)cn2c1,-3.5,98.0*,-10.2,0.7
O=C(Nc1ccccc1)N1CCC2(CC1)NCCc1c2[nH]c2ccc(Cl)cc12,10.3,46.5*,-0.2,-0.3
CSc1cccc(CN2CCN3C(=O)[C@H](Cc4ccc(Cl)cc4)NC(=O)[C@H]3C2)c1,-27.0,-9.1,-2.1,0.3
CCc1ccc2sc(N3CCC(C(=O)NC4CCCC4)CC3)nc2c1,-4.4,65.0*,3.1,-0.2
c1ccc(Nc2nc(Nc3ccc4ncccc4c3)nc3c2ncn3-c2ccccc2)cc1,7.1,42.1*,-2.1,0.8
COC(=O)Oc1c(Br)cc2sc(=O)oc2c1Br,4.6,-1.6,-0.1,0.0
O=C(Nc1ccc2scnc2c1)c1sc2ccccc2c1Cl,19.6,-24.3,0.1,0.6
O=C(Nc1cccnc1)c1ccc2c(c1)C(=O)N(C1CCCCC1)C2=O,-3.9,-5.7,-1.5,0.1
Cc1ccc(S(=O)(=O)N2CCc3ccccc32)cc1C(N)=O,9.7,3.3,0.6,0.0
CC1=CC(C)(C)N(S(=O)(=O)c2ccc(Cl)cc2)c2ccccc21,0.6,55.0*,0.2,-0.2
COCCn1c(C)cc(/C=C2/C(=O)NC(=O)N(Cc3ccco3)C2=O)c1C,27.9,1.3,-0.1,-0.3
N#Cc1c(NC(=O)COC(=O)CNC(=O)c2cccc(OC(F)F)c2)sc2c1CCC2,-6.9,5.8,-0.7,-0.1
Oc1c(Cl)cc(Cl)cc1/C=N/Nc1nc2ccccc2[nH]1,-22.3,60.7*,0.4,-0.1
CC1CCc2c(sc3ncn4nnnc4c23)C1 (stereo unspecified),11.8,-0.6,2.1,-0.1
O=C(Nc1ccc(-n2cccn2)cc1)C1CCN(Cc2nc3c(s2)CCCC3)CC1,-5.4,37.7*,-0.4,-0.2
O=C(c1ccccc1)N1CCN(CC2CC3C=CC2C3)CC1 (stereo unspecified),24.0,-2.5,0.4,0.0
c1ccc(Nc2nc(N3CCc4ccccc4C3)nc3c2ncn3C2CCCCC2)cc1,15.2,32.3*,-1.4,0.3
CC1CN(C)/C(=N/C(=S)Nc2ccccc2)S1 (stereo unspecified),-1.3,28.4,-1.3,-0.1
Oc1ccc(O)c(CN2CCCCCC2)c1,82.2*,-1.9,-0.9,-0.7
CC(C)(C)C(C)(O)C#Cc1ccccc1 (stereo unspecified),0.2,83.5*,-7.7,0.1
SMILES,MITF inh,TEAD-YAP inh,GPR151 ag,FBW7 act
O=C(Nc1ccccc1Cl)c1cc([N+](=O)[O-])ccc1Cl,4.2,36.0*,1.5,-0.1
Fc1cnc(Nc2ccc(Cn3ccnc3)cc2)nc1-c1cc(N2CCOCC2)cc(C(F)(F)F)c1,-283.9,40.5*,2.4,0.1
Cc1ncn(-c2ccc(Nc3nccc(-c4cc(C#N)cc(NC(C)C)c4)n3)cc2)n1,13.4,10.1,1.0,0.1
CN(C)C(=O)C(NC(=O)c1ccccc1)C12CC3CC(CC(C3)C1)C2 (stereo unspecified),4.1,0.9,0.2,0.1
CC1CCCC(NS(=O)(=O)c2ccc(F)c(C(=O)Nc3ccccc3Br)c2)C1C (stereo unspecified),-3.5,0.3,-1.7,-0.1
O=C(Nc1ccc(OC(F)(F)F)cc1)c1ccc(=O)[nH]c1,-3.8,32.8*,0.5,0.1
COc1cc(NC(=O)c2ccc(-c3ccc(N4CCN(C)CC4)cc3)s2)cc(OC)c1OC,9.7,61.8*,0.2,-0.1
Cn1c(Nc2nc(NCCCN3CCCC3=O)c3ncn(-c4ccccc4)c3n2)nc2ccccc21,6.3,39.4*,-0.4,0.0
Cc1cccc(CN2CCN(C(=O)c3cccc(Cl)c3)CC2)c1,42.3,8.7,0.6,-0.2
O=C(Nc1cccc2ccccc12)c1cc(Cl)ccc1O,9.2,63.5*,-2.3,0.3
O=C(CCl)Nc1ccc(OC(F)F)cc1,11.5,35.0*,-0.2,-0.2
CN(CCc1cnn(C)c1)c1nc2nonc2nc1NCc1cccs1,11.8,-5.8,-0.1,0.3
CC(Nc1cc(N2CCN(C(=O)c3ccco3)CC2)ccc1[N+](=O)[O-])C12CC3CC(CC(C3)C1)C2 (stereo unspecified),-13.6,43.2*,1.1,-0.1
c1ccc(-c2cc(NCCCN3CCOCC3)nc(-c3ccccn3)n2)nc1,116.9*,64.2*,-0.9,-0.8
Cc1ccc(C(=O)NCCc2nnc3n2CCN(Cc2ccccc2F)CC3)c(C)c1,6.7,1.5,-0.1,-0.1
COc1ccccc1NC(=O)CSc1nc(C)c(C)c(C)c1C#N,-2.4,4.5,-1.2,0.5
CC1CN=C(NC(=O)c2ccc([N+](=O)[O-])cc2)S1 (stereo unspecified),1.6,-16.8,1.0,0.0
COc1ccc(/C=C/C(=O)NCCSCc2ccccc2)cc1,18.2,-13.4,0.0,0.0
Nc1nc(Nc2ccc3ncccc3c2)nc2c1ncn2-c1ccsc1,-13.7,5.7,-0.1,38.3*
CCOC(=O)C1(CCOc2ccccc2)CCN(S(=O)(=O)c2c(C)noc2C)CC1,-3.7,-6.2,1.0,0.2
O=C(Nc1nc2ccccc2[nH]1)c1ccc([N+](=O)[O-])cc1Cl,2.9,18.4,-6.2,0.1
Brc1ccc(/C=N/Nc2cc(N3CCOCC3)nc(N3CCOCC3)n2)cc1,-2.1,1.1,0.4,-0.1
CC1CN(CCOCCOc2ccccc2F)CC(C)O1 (stereo unspecified),21.4,-7.5,-0.9,0.8
Cc1cc(OCCNCCN)ccc1C(C)C,-6.8,4.1,-0.8,-0.1
CCOC(=O)c1sc(NC(=S)NC(=O)c2ccccc2F)nc1C,-0.7,10.1,-0.5,-0.1
SMILES,MITF inh,TEAD-YAP inh,GPR151 ag,FBW7 act
NC(=O)c1ccccc1Nc1cc(NC(=O)Cc2ccc(CN3CCOCC3)cc2)ncc1C(F)(F)F,6.0,98.6*,1.4,-0.1
c1ccc2c(NCCc3cnc[nH]3)c3ccccc3nc2c1,11.9,77.3*,-1.6,0.0
COC(=O)c1ccc(NC(=O)c2ccc(OC)c([N+](=O)[O-])c2)cc1,21.0,-2.4,-3.0,3.7*
CCN(CC)S(=O)(=O)c1cc(C(=O)Oc2cccc(NC(=O)c3ccccc3Cl)c2)ccc1C,4.4,55.1*,0.4,-0.3
COc1ccc(-c2nc3ccccc3[nH]2)cc1,-2.6,49.7*,-10.8,0.1
Cc1cc(NCc2cccc(C(F)(F)F)c2)nc(N2CCCC2CO)n1 (stereo unspecified),-0.4,41.8*,3.4,0.2
CC(=O)NC(c1ccc([N+](=O)[O-])cc1)c1ccc2cccnc2c1O (stereo unspecified),-20.9,83.8*,2.1,-0.2
